From PubChem BioAssay (EPA / NIEHS)
Values joined by “and” are separate entries in the source; they are usually repeats but may differ in a detail not shown here. Equal entries are not always repeated. The source holds several records for some structures; these can differ, active in one and inactive in another. Active and inactive are the calls of the source. How the source made its calls: active means hit-call score of the fitted dose curve at least 0.9, where 1 is the maximum; inactive means score below 0.9.

read-out: Interleukin-8 (IL8), CXCL8 (gene 3576); experiment: BSK_BF4T_IL8: BioMAP Diversity Plus: BF4T Assay for Interleukin-8 (IL8) Biomarker Activity (AID 2284263); conditions: primary human bronchial epithelial cells with fibroblasts
Method: BSK_BF4T is a cell-based, multiplexed-readout assay that uses bronchial epithelial cells and dermal fibroblasts, a human vascular primary cell, with measurements taken at 24 hours after chemical dosing in a microplate: 96-well plate.BSK_BF4T_IL8 is an assay component measured in the BSK_BF4T assay. It measures IL-8 antibody related to regulation of gene expression using ELISA technology.Data from the assay component BSK_BF4T_IL8 was analyzed at the endpoint, BSK_BF4T_IL8, in the positive analysis fitting direction relative to DMSO as the negative control and baseline of activity. Using a type of binding reporter, gain or loss-of-signal activity can be used to understand protein changes. To generalize the intended target to other relatable targets, this assay endpoint is annotated to the 'cytokine' intended target family, where the subfamily is 'interleukins'.
The levels of cell surface (or secreted, indicated by the prefix "s") biomarker endpoints were measured by ELISA. Overt cytotoxicity to cells in confluent adherent cultures (all systems other than the BT system) was assessed by measuring total protein levels using sulforhodamine B (SRB) staining in parallel cultures at the time of biomarker measurements, indicated as SRB endpoints. For proliferation assays for adherent cell types, individual cell types are cultured at sub-confluence and relative cell numbers quantified by SRB staining at time points optimized for each system (48 h: 3C and CASM3C systems; 72 h: BT and HDF3CGF systems; 96 h: SAg system). SRB was performed by staining cells with 0.1% SRB after fixation with 10% TCA and reading wells at 560 nm.Viability and proliferation of PBMC (T cells) was quantified by Alamar Blue reduction for the SAg and BT systems. For PBMC viability (referred to as PBMC Cytotoxicity within the assay endpoint names), cells were plated (75,000/well in a 96-well plate) and then chemical samples added for 1 h before addition of activators, SEB and TSST-1 (20 ng/mL final concentration each). Cells were incubated for 90 h. Then, Alamar Blue (20 uL/well) (Invitrogen, Cat DAL1100) was added for 6 h, and the plates were read with a fluorescence microplate reader at 546/580 nm (excitation/emission). For PBMC proliferation, cells were plated and activated as above but incubated for only 16 h prior to addition of Alamar Blue. Plates were read after 6 h.

| Compound | AC50 | outcome |
| --- | --- | --- |
| O=C(O)C(F)(F)OC(F)(F)C(F)(F)OC(F)(F)C(F)(F)OC(F)(F)C(F)(F)C(F)(F)C(F)(F)F | 53.7 µM (active) | inactive |
| O=C(CC(=O)C(F)(F)C(F)(F)C(F)(F)F)c1cccs1 | 52.8 µM (active) and 55.1 µM (active) |  |
| O=P(O)(O)CCC(F)(F)C(F)(F)C(F)(F)C(F)(F)C(F)(F)C(F)(F)F |  | inactive |
| O=S(=O)(O)C(F)(F)C(F)(F)C(F)(F)C(F)(F)C(F)(F)C(F)(F)C(F)(F)C(F)(F)C(F)(F)C(F)(F)F | 2.65 µM (active) and 6.99 µM (active) |  |
| OCC(F)(F)C(F)(F)C(F)(F)C(F)(F)C(F)(F)C(F)(F)C(F)(F)C(F)(F)C(F)(F)C(F)(F)C(F)(F)F |  | inactive |
| CN(CCO)S(=O)(=O)C(F)(F)C(F)(F)C(F)(F)C(F)(F)C(F)(F)C(F)(F)C(F)(F)C(F)(F)F | 0.0245 µM (active) | inactive |
| O=P(O)(O)CCC(F)(F)C(F)(F)C(F)(F)C(F)(F)C(F)(F)C(F)(F)C(F)(F)C(F)(F)F |  | inactive |
| O=C(O)CCC(F)(F)C(F)(F)C(F)(F)C(F)(F)C(F)(F)C(F)(F)F |  | inactive |
| C=CC(=O)OCCC(F)(F)C(F)(F)C(F)(F)C(F)(F)C(F)(F)C(F)(F)C(F)(F)C(F)(F)F |  | inactive |
| CN(Cc1cnc2nc(N)nc(N)c2n1)c1ccc(C(=O)N[C@@H](CCC(=O)O)C(=O)O)cc1 | 2.65 µM (active) | inactive |
| O=C(O)CCC(F)(F)C(F)(F)C(F)(F)C(F)(F)C(F)(F)F |  | inactive |
